A short description of test [1]: ATG_TGFb_CIS: Attagene CIS-FACTORIAL HepG2 Assay for human Transforming Growth Factor (TGF) (AID 2282967). Conditions: HepG2 Attagene CIS TGFb reporter, mRNA transcription; actives raise or lower the signal. In a few lines:
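HepG2 cells transiently transfected with cis-promoter-driven multiplexed reporter units; 24 h compound exposure. Reporter mRNA measured by RT-PCR, 6-FAM labeling, HpaI digestion and capillary electrophoresis; bidirectional fit versus DMSO baseline.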

A short description of test [2]: ATG_VDRE_CIS: Attagene CIS-FACTORIAL HepG2 Assay for human Vitamin D Receptor Element (VDRE) (AID 2282968). The note with it: HepG2 VDRE cis-reporter transcription, actives raise or lower the signal. In a few lines: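 Reporter mRNA induction, quantified by capillary electrophoresis of fluorescently labelled RT-PCR products, was read 24 h after dosing HepG2 cells carrying transiently transfected cis-regulated reporter units; gain or loss relative to DMSO.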

In test [3] the target is Nuclear receptor subfamily 1 group I member 3 (Homo sapiens) (UniProt Q14994). In words: ATG_CAR_TRANS: Attagene TRANS-FACTORIAL HepG2 Assay for human Constitutive Androstane Receptor (CAR) (AID 2282969; active means hit-call score of the fitted dose curve at least 0.9, where 1 is the maximum;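 further: activators raise reporter mRNA above DMSO so AC50 marks induction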). Conditions: HepG2 Attagene TRANS-FACTORIAL CAR reporter. In a few lines: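 Readout is reporter mRNA induction, quantified by fluorescent primer extension and capillary electrophoresis after RT-PCR. Cells were HepG2 transiently carrying chimeric NR-Gal4 constructs with GAL4-UAS reporters, treated for 24 h; activity scored upward from DMSO.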

The target of test [4] is Estrogen receptor (Homo sapiens) (UniProt P03372). In words: ATG_ERa_TRANS: Attagene TRANS-FACTORIAL HepG2 Assay for human Estrogen Receptor alpha (ERa) (AID 2282970; active means hit-call score of the fitted dose curve at least 0.9, where 1 is the maximum). The note with it: HepG2 Attagene TRANS ERa GAL4 reporter, mRNA. The procedure, abridged: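 Transactivation via ERa-Gal4 chimera in HepG2; 24 hour incubation; reporter mRNA detected by fluorescence RT-PCR and capillary electrophoresis.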

Test [5] has as its target Steroid hormone receptor ERR1 (Homo sapiens) (UniProt P11474). In words: ATG_ERRa_TRANS: Attagene TRANS-FACTORIAL HepG2 Assay for human Estrogen-Related Receptor alpha (ERRa) (AID 2282971; active means hit-call score of the fitted dose curve at least 0.9, where 1 is the maximum). Conditions: HepG2 Attagene TRANS reporter, ERRa transactivation. In a few lines: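 HepG2 cells were transiently transfected with multiple GAL4-UAS reporter units, then dosed with compound for 24 h. Total RNA was reverse-transcribed, reporter cDNA PCR-amplified and fluorescently labelled, and fragments resolved by capillary electrophoresis; induction was compared with DMSO.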

Test [6] deals with X-box-binding protein 1 (Homo sapiens) (UniProt P17861). Put plainly: ATG_Xbp1_CIS: Attagene CIS-FACTORIAL HepG2 Assay for human X-box Binding Protein 1 (XBP1) (AID 2282972). Conditions: HepG2 XBP1 cis-element reporter, Attagene multiplex; actives raise or lower the signal. In a few lines:
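HepG2, transient MRTU transfection (cis-promoter driven), 24 h compound exposure. Total RNA → oligo(dT) RT → PCR → 6-FAM labeling → HpaI cut → CE. Bidirectional fit vs DMSO.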

Test [7] is described as follows: ATG_M_19_TRANS: Attagene TRANS-FACTORIAL HepG2 Assay for M19 Transcription Factor (Internal Marker) (AID 2282974; active means hit-call score of the fitted dose curve at least 0.9, where 1 is the maximum). The note with it: HepG2 Attagene TRANS-FACTORIAL M19 internal marker reporter. The procedure, abridged: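 Using RT-PCR and capillary electrophoresis, reporter mRNA from transiently transfected human HepG2 cells was quantified following 24 h exposure; activity was fitted in the positive direction against DMSO.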

For test [8], the target named is Androgen receptor (Homo sapiens) (UniProt P10275). Put plainly: ATG_AR_TRANS: Attagene TRANS-FACTORIAL HepG2 Assay for human Androgen Receptor (AR) (AID 2282973; active means hit-call score of the fitted dose curve at least 0.9, where 1 is the maximum). Conditions: HepG2 Attagene TRANS-FACTORIAL AR reporter transcription. The procedure, abridged: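 Transfected HepG2, 24 h treatment, chimeric NR-Gal4 driving GAL4-UAS reporters. mRNA induction by RT-PCR/capillary electrophoresis fluorescence; DMSO as negative control and baseline.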

Test [9] in a line: ATG_Hpa5_TRANS: Attagene TRANS-FACTORIAL HepG2 Assay for human GAL4-Hpa5 Hepatocyte Transcription Factor Basal Promoter (AID 2282975; active means hit-call score of the fitted dose curve at least 0.9, where 1 is the maximum;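 further: hits are increases in reporter mRNA over DMSO baseline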). Conditions: HepG2 Attagene GAL4-Hpa5 transcription reporter. The procedure, abridged: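 Basal-promoter GAL4 background control within the HepG2 trans-factorial panel of transiently transfected reporter units. Reporter mRNA is measured 24 h after dosing by RT-PCR and capillary electrophoresis, fitted for gain of signal versus DMSO.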

The nature of test [10]: ATG_GAL4_TRANS: Attagene TRANS-FACTORIAL HepG2 Assay for GAL4 (Internal Marker) (AID 2282976; active means hit-call score of the fitted dose curve at least 0.9, where 1 is the maximum). Conditions: HepG2 Attagene TRANS GAL4 internal marker reporter. The procedure: ATG_TRANS is a cell-based, multiplexed-readout assay that uses HepG2, a human liver cell line, with measurements taken at 24 hours after chemical dosing in a 24-well plate.ATG_GAL4_TRANS is one of 30 assay component(s) measured or calculated from the ATG_TRANS assay. It is designed to make measurements of mRNA induction, a form of inducible reporter, as detected with fluorescence intensity signals by Reverse transcription polymerase chain reaction (RT-PCR) and Capillary electrophoresis technology.Data from the assay component ATG_GAL4_TRANS was analyzed into 1 assay endpoint. This assay endpoint, ATG_GAL4_TRANS, was analyzed in the positive analysis fitting direction relative to DMSO as the negative control and baseline of activity. Using a type of inducible reporter, measures of mRNA for gain-of-signal activity can be used to understand the background control at the transcription factor-level as they relate to the gene . Furthermore, this assay endpoint can be referred to as a secondary readout, because this assay has produced multiple assay endpoints where this one serves a background control function. To generalize the intended target to other relatable targets, this assay endpoint is annotated to the background measurement intended target family, where the subfamily is baseline control.
Human liver HepG2 cells are transiently transfected with multiple reporter transcription units (MRTUs) in 6-well plates using FuGene 6 reagent (Roche; 3 ml FuGene/1 mg DNA). The MRTU constructs are regulated by a cis-regulating element (promoter). […] A major difference between the CIS and TRANS system is that in CIS activities of endogenous TFs are measured, whereas the TRANS assay evaluates changes in activities of exogenous, chimeric NR-Gal4 proteins. […] At the end of 24 hour incubation, total RNA was isolated using TriZol reagent (Invitrogen). The isolated RNA is then reverse-transcribed using oligo(dT) primer and Mo-MLV reverse transcriptase (Invitrogen) with DNAse I (Ambion) treatment for 30 min. The one-tenth of the produced cDNA was amplified by PCR using Taq DNA polymerase (Invitrogen) and two reporter sequence-specific primers. The PCR products were fluorescently labeled by primer extension with 6-arboxyfluorescein (6-FAM) 5'-labeled reporter sequence-specific primer (2 min at 95 C, 20 s at 68 C and 10 min at 72 C) and these products were digested with 5U of HpaI (New England Biolabs) for 2h at 37 C. The fragments were purified using Qiaquick PCR columns (Qiagen), analyzed on an ABI 3130xL genetic analyzer (Applied Biosystems) with peak positions identified by using a set of X-rhodamine (ROX)-labeled MapMarker1000 molecular weight standards (BioVentures). The raw capillary electrophoresis data was processed using Attagraph software (Attagene).

Molecules are shown by their SMILES. Results filed as inconclusive are left out. Activity calls are given as the source filed them. How the source made its calls, unless noted: active means hit-call score of the fitted dose curve at least 0.9, where 1 is the maximum; inactive means score below 0.9.

A word on the AC50: it is the concentration giving half of the maximal activity seen.

Chain of Nuclear receptor subfamily 1 group I member 3 (Homo sapiens) (Q14994 whole entry, looked up, the tested form may be a part): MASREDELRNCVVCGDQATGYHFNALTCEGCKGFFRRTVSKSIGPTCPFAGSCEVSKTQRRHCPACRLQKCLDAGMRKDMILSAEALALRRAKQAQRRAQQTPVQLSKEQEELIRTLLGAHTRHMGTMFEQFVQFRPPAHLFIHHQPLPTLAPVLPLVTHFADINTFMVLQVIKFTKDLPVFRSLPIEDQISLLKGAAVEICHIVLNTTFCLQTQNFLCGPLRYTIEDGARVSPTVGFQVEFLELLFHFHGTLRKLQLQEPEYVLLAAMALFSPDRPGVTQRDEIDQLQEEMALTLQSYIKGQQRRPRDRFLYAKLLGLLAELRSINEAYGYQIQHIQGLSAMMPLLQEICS
Chain of Steroid hormone receptor ERR1 (Homo sapiens) (P11474 whole entry, looked up, the tested form may be a part): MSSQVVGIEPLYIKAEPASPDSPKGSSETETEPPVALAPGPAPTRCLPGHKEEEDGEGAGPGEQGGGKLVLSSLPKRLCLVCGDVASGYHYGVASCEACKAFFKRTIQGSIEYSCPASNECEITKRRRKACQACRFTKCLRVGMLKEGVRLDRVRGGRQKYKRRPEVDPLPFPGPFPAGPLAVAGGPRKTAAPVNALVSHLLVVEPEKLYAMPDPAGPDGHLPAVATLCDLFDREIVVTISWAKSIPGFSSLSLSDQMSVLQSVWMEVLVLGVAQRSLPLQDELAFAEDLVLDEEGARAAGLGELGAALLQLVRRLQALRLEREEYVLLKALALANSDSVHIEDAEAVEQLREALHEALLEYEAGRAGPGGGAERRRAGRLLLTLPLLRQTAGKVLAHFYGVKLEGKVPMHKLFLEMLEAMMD
Chain of X-box-binding protein 1 (Homo sapiens) (P17861 whole entry, looked up): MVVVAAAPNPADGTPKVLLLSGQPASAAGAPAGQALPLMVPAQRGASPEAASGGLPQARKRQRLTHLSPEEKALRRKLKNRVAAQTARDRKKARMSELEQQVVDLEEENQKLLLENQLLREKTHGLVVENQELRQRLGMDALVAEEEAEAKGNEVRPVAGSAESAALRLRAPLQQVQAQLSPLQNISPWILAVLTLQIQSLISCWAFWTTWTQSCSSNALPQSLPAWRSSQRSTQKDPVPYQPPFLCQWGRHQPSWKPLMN
Chain of Androgen receptor (Homo sapiens) (P10275 whole entry, looked up, the tested form may be a part): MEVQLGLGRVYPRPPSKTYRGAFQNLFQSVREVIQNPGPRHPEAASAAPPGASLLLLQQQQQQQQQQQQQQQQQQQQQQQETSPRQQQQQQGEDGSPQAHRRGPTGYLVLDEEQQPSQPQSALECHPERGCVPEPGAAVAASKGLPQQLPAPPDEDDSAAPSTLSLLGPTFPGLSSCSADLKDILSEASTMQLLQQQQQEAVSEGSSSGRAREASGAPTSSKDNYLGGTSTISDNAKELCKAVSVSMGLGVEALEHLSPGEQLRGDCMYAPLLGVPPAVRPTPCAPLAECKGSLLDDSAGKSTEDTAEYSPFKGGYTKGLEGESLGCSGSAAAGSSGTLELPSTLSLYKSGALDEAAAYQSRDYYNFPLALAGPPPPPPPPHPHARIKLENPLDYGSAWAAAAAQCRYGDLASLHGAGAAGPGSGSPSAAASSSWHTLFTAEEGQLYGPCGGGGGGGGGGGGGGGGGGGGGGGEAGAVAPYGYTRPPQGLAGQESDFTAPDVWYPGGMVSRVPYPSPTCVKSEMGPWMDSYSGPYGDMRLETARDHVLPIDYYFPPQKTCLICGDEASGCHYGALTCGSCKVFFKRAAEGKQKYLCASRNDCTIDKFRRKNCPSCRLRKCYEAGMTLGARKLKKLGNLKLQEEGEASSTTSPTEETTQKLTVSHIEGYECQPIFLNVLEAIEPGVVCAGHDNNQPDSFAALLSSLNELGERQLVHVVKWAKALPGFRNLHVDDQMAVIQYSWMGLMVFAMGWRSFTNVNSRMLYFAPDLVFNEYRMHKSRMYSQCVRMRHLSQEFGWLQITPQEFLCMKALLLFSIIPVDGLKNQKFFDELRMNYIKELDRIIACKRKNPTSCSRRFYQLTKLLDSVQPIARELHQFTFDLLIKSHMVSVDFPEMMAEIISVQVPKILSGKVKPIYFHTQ
Chain of Estrogen receptor (Homo sapiens) (P03372 whole entry, looked up, the tested form may be a part): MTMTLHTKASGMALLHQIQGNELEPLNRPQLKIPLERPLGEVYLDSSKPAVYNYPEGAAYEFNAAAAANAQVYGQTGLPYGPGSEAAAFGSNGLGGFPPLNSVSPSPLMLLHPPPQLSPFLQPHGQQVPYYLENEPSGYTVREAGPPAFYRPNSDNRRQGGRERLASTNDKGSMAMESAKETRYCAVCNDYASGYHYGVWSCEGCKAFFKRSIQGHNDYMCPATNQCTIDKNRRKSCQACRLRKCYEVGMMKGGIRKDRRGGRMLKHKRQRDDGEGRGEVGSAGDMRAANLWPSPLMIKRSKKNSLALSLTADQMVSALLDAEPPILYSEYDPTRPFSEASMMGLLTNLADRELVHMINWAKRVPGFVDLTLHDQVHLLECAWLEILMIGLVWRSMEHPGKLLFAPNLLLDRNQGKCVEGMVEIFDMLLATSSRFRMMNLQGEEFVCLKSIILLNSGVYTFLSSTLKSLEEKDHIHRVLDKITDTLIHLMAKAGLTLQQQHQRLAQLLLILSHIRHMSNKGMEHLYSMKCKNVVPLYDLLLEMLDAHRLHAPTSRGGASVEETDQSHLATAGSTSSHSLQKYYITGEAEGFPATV

For `CNC(=O)ON=C(SC)C(=O)N(C)C`, the call in test [1], in test [2], in [3], in test [4], in test [5] and in test [7] was inactive. Also, the AC50 in [6] is 40.5 µM (active).
Regarding `CCc1cccc(C)c1N(C(=O)CCl)C(C)COC` (stereo not drawn), the molecule was classed as inactive in [1], in test [3], in [6] and in [7]. Moreover, the AC50 in [2] was 9.18 µM (active).
Regarding `CCCOc1nn(C(=O)NS(=O)(=O)c2ccccc2C(=O)OC)c(=O)n1C`, the molecule was classed as inactive in test [1], in test [2], in [3], in test [6] and in test [7].
On to `CCCCN(CC)c1c([N+](=O)[O-])cc(C(F)(F)F)cc1[N+](=O)[O-]`, for which the outcome in [1], in [3], in test [5] and in test [6] was inactive. In test [2], the concentration at half-maximal activity (AC50) was 13.3 µM (active).
With `COc1cccc(C(=O)NN(C(=O)c2cc(C)cc(C)c2)C(C)(C)C)c1C`, the outcome in test [1], in test [5] and in test [6] was inactive. The AC50 in [2] is 1.94 µM (active).
Consider `CN(C)NC(=O)CCC(=O)O`, for which the call in test [1], in [2], in test [5] and in test [6] was inactive.
Regarding `CC(C1CC1)C(O)(Cn1cncn1)c1ccc(Cl)cc1` (stereo not drawn), the molecule was called inactive in [1], in [2], in [6] and in test [7].
For the molecule `CCOP(=S)(OCC)Oc1ccc2c(C)c(Cl)c(=O)oc2c1`, the result in test [1], in [3], in [5], in test [6] and in test [7] was inactive.
Consider `CN1COCN(Cc2cnc(Cl)s2)C1=N[N+](=O)[O-]`, for which the molecule was called inactive in test [1], in test [2] and in [6].
As for `CC(=NC#N)N(C)Cc1ccc(Cl)nc1`, the result in [1], in test [2] and in [6] was inactive.
On to `O=c1ccc(=O)[nH][nH]1`, for which the molecule was classed as inactive in [1], in test [2], in [5], in test [6], in [8] and in test [7].
Consider `CSC1=N[C@@](C)(c2ccccc2)C(=O)N1Nc1ccccc1`, for which the result in test [1], in test [6] and in [9] was inactive. In test [2], the AC50 is 24.3 µM (active).
For the molecule `COc1ccc(C(=CC(=O)N2CCOCC2)c2ccc(Cl)cc2)cc1OC`, the outcome in [1], in test [5], in test [6], in test [8], in test [7] and in [10] was inactive. Also, the AC50 in test [2] was 11.4 µM (active).
For the molecule `CCOP(=O)(OCC)Oc1cc(C)nc(C(C)C)n1`, the call in test [1] and in test [6] was inactive.
In the case of `O=C(O)c1cc(Oc2ccc(C(F)(F)F)cc2Cl)ccc1[N+](=O)[O-]`, the outcome in test [1], in test [5], in [6], in test [7] and in [9] was inactive.
With `CC(Oc1cccc(Cl)c1)C(=O)O` (stereo not drawn), the outcome in test [1], in [2], in test [6] and in test [7] was inactive.
For the molecule `CCOP(=S)(OCC)Oc1cc(C)nc(C(C)C)n1`, the call in [1], in test [3] and in [6] was inactive.
In the case of `CSc1nnc(C(C)(C)C)c(=O)n1N`, the molecule was classed as inactive in test [1], in [2] and in test [6].
Consider `C=C(C)[C@H]1Cc2c(ccc3c2O[C@@H]2COc4cc(OC)c(OC)cc4[C@@H]2C3=O)O1`, for which the outcome in test [1], in test [3] and in test [5] was inactive. Moreover, in test [6], the AC50 is 0.0204 µM (active).

(Values after PubChem BioAssay (EPA / NIEHS).)
